Data as given in PubChem BioAssay (NCATS).
Inconclusive results are not listed. Calls come from the whole dose curve; as a rule, active = well fitted inhibition curve with a large enough effect; inconclusive = small, poorly fitted or top-dose-only effect; inactive = flat fitted curve, though single readings scatter.

Assay: qHTS for Inhibitors of Plasmodium falciparum (DD2) proliferation (AID 504314);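 note: parasite DNA measured by SYBR Green fluorescence after red cell lysis; plate controls were DMSO vehicle for no effect and artemisinin wells for full effect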
Details: P. falciparum Dd2 in erythrocytes, SYBR Green growth, 72 h; series mostly up to 1.12 µM; activity, negative = inhibition: at the top concentration
Procedure, shortened: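 Infected RBCs, 0.3% parasitemia, 2.5% Hct; compound 72 h, 37C/5% CO2; lyse + SYBR Green I, RT overnight, dark; read ex485/em535; normalize to DMSO and artemisinin 0.29 uM.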

activity, negative = inhibition, inactive:
COC(=O)CCC(=O)OC1(C)C(=O)C=C2C=C(C3CC3)N(C3CC3)C=C2C1=O (configuration not stated) 1.21%, CCCCc1nc2c(c3c1C[C@H](C)OC3)CN(C(=O)Cc1cccc(OC)c1)CC2 -2.48%, COC(=O)C1=C(C(=O)OC)[C@@H]2N(C)c3ccccc3[C@@]23C[C@@H](C(=O)OC)N(S(=O)(=O)c2c(C)noc2C)C3=N1 2.88%, C=CCNC(=O)N1CCc2nc(COc3ccccc3)c3c(c2C1)CO[C@@H](C)C3 -0.893%, COC(=O)CCCC1=CC2=C(c3ccccc3)C(=O)C(C)(OC(=O)C3CCCC3)C(=O)C2=CN1CCCOC(C)C (configuration not stated) 1.19%, CC1(OC(=O)CCc2ccccc2)C(=O)C=C2C=C(c3ccc(C#N)cc3)N(C3CCCC3)C=C2C1=O (configuration not stated) -5.13%, C=CCN1C=C2C(=O)C(C)(OC(=O)CCc3ccccc3)C(=O)C=C2C=C1c1ccc(C#N)cc1 (configuration not stated) -0.687%, Cc1cc2c(c(=O)n1-c1ccccc1)[C@H]1O[C@](c3ccsc3)(Cc3cc(C#N)ccc31)O2 -12.3% [at 6.11 µM], COC(=O)C1=C(C(=O)OC)[C@@H]2N(C)c3ccccc3[C@@]23C[C@@H](C(=O)OC)N(S(=O)(=O)c2ccc4c(c2)OCCN4C)C3=N1 -5.59%, C[C@H]1Cc2c(-c3ccccc3)nc3c(c2CO1)CN(C(=O)c1cc(I)ccc1F)CC3 -1.34%, CCCCc1nc2c(c3c1C[C@H](C)OC3)CN(C(=O)c1cc(I)ccc1F)CC2 -2.6%, COC(=O)C1=C(C(=O)OC)[C@@H]2N(Cc3ccccc3)c3ccccc3[C@@]23C[C@@H](C(=O)OC)N(C(=O)COCc2ccccc2)C3=N1 2.09%
